The values below come from PubChem BioAssay (NCI).

About 83,000 compounds went through this panel and 20% of them were active in at least one assay; those are over-represented in the sample as a whole.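 Treatment: one concentration, 48 hours, 96-well format. Scoring: percent growth, with anything below 10 considered active.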 Unmarked numbers belong to inactive results. Calls of active or inactive are those of the source.

Some test systems named below: SR leukemia; RPMI-8226 leukemia; OVCAR-8 ovarian; OVCAR-5 ovarian; OVCAR-4 ovarian; SK-OV-3 ovarian; IGROV1 ovarian; OVCAR-3 ovarian; HS 578T breast; NCI/ADR-RES ovarian; T-47D breast; BT-549 breast; MDA-MB-435 melanoma; SW-620 colon; MCF7 breast; HCT-116 colon; HCC-2998 colon; KM12 colon.
Assay in all cases: NCI-60 one-dose screen, 48 h (100 = growth as untreated, 0 = no growth, -100 = all killed)
Common to all, as to settings: 10 µM unless noted

On to `COc1cccc(NC(=O)c2sc3nc4c(cc3c2N)CN(Cc2ccccc2)CC4)c1`, for which the growth in the assay on SR leukemia was 28.8%; in the assay on RPMI-8226 leukemia, 72.7%; in the assay with OVCAR-8 ovarian, 47%; with OVCAR-5 ovarian it was 85.3%; in the assay on OVCAR-4 ovarian, 20.5%; with SK-OV-3 ovarian, 36.9%. Besides, the growth in the assay on IGROV1 ovarian was 44.2%; in the assay on OVCAR-3 ovarian, 36.4%; with HS 578T breast it was 20.8%; with NCI/ADR-RES ovarian it was 63.2%; with T-47D breast it was 66.1%; with BT-549 breast, 65.5%. Further, the growth in the assay with MDA-MB-435 melanoma is 4.27% (active); with SW-620 colon, 54.4%; in the assay with MCF7 breast, 49.5%; in the assay on HCT-116 colon, 58.1%; in the assay with HCC-2998 colon, 77.3%; in the assay on KM12 colon, 48.2%.
In the case of `C(=N\Nc1nnn(Cc2ccccc2)n1)/c1ccccc1`, the growth in the assay with SR leukemia was 17.2%; in the assay on RPMI-8226 leukemia it was 31.2%; in the assay on OVCAR-8 ovarian, 39.8%; in the assay with OVCAR-5 ovarian it was 93.1%; in the assay with OVCAR-4 ovarian, 79.4%; in the assay with SK-OV-3 ovarian it was 35.9%. Besides, the growth in the assay with IGROV1 ovarian is 50.4%; with OVCAR-3 ovarian, -38.1% (active); in the assay on HS 578T breast it was 36.5%; in the assay with NCI/ADR-RES ovarian it was -0.167% (active); in the assay on T-47D breast, 45.6%; in the assay on BT-549 breast, 46.5%. Further, the growth was -26.1% (active) with MDA-MB-435 melanoma; 35.2% with SW-620 colon; 27.5% with MCF7 breast; 43.8% with HCT-116 colon; 45.6% with HCC-2998 colon; 19.4% in the assay with KM12 colon.
With `COc1ccc(-c2cc(-c3ccc(N(C)C)cc3)nc(NC(=O)c3ccncc3)n2)cc1`, the growth with SR leukemia was 121%; with RPMI-8226 leukemia, 93%; with OVCAR-8 ovarian, 97.7%; in the assay on OVCAR-5 ovarian, 109%; in the assay on OVCAR-4 ovarian, 122%; with SK-OV-3 ovarian, 117%. Further, the growth in the assay with IGROV1 ovarian is 95.2%; with OVCAR-3 ovarian it was 98.8%; in the assay with HS 578T breast, 97.2%; in the assay with NCI/ADR-RES ovarian, 96.6%; with T-47D breast, 88.9%; in the assay on BT-549 breast, 104%. Further, the growth was 104% in the assay on MDA-MB-435 melanoma; 98.7% with SW-620 colon; 78% in the assay on MCF7 breast; 94% in the assay with HCT-116 colon; 97.8% with KM12 colon.
Turning to `O=c1[nH]c(-c2ccccn2)nc2sc3c(c12)CCCCC3`, the growth with SR leukemia was 27.3%; with RPMI-8226 leukemia, 40.2%; in the assay on OVCAR-8 ovarian, 36.1%; in the assay with OVCAR-5 ovarian, 72.1%; in the assay on OVCAR-4 ovarian, 23.6%; with SK-OV-3 ovarian, 53%. For the same compound, the growth with IGROV1 ovarian was 45.1%; with OVCAR-3 ovarian, 40.3%; with HS 578T breast, 81.7%; in the assay on NCI/ADR-RES ovarian, 15.1%; with T-47D breast, 33.8%; in the assay with BT-549 breast it was 70.1%. The growth in the assay with MDA-MB-435 melanoma is 55.7%; in the assay on SW-620 colon, 29.5%; in the assay on MCF7 breast, 32.9%; with HCT-116 colon, 24.7%; in the assay on HCC-2998 colon it was 68.7%; in the assay on KM12 colon, 39.4%.
Turning to `NC1=CSC2=N/C(=C\c3ccc(Cl)cc3)C(=O)N12`, the growth is -2.29% (active) in the assay with SR leukemia; 39.9% with RPMI-8226 leukemia; 72.3% with OVCAR-8 ovarian; 105% in the assay on OVCAR-5 ovarian; 84.1% with OVCAR-4 ovarian; 89.3% in the assay with SK-OV-3 ovarian. Further, the growth in the assay on IGROV1 ovarian was 79.2%; in the assay with OVCAR-3 ovarian, 71.6%; in the assay on HS 578T breast it was 101%; with NCI/ADR-RES ovarian, 76.1%; with T-47D breast, 79%; in the assay with BT-549 breast, 75.3%. Also, the growth is 68% in the assay with MDA-MB-435 melanoma; 71.3% in the assay with SW-620 colon; 67.2% with MCF7 breast; 66.1% in the assay on HCT-116 colon; 90.2% in the assay with HCC-2998 colon; 89.2% in the assay with KM12 colon.
Turning to `Oc1ccccc1N=Cc1c(O)ccc2ccccc12`, the growth in the assay with SR leukemia was 37.5%; in the assay with RPMI-8226 leukemia, 26.5%; with OVCAR-8 ovarian, 97.8%; in the assay with OVCAR-5 ovarian it was 87.3%; in the assay on OVCAR-4 ovarian, 74.8%; with SK-OV-3 ovarian, 84.6%. Moreover, the growth in the assay on IGROV1 ovarian is 58.9%; in the assay with OVCAR-3 ovarian, 64.2%; in the assay with HS 578T breast it was 64.9%; in the assay with NCI/ADR-RES ovarian, 56.8%; in the assay on T-47D breast, 63%; in the assay on BT-549 breast, 54.5%. For the same compound, the growth is 79.1% in the assay with MDA-MB-435 melanoma; 85.7% in the assay with SW-620 colon; 70.4% in the assay with MCF7 breast; 70.6% in the assay with HCT-116 colon; 92.4% with HCC-2998 colon; 59.1% in the assay on KM12 colon.
As to `CC(=O)OC1Oc2cc(C)c(C)cc2-c2oc(=O)c(-c3cc4ccc(N(C)C)cc4oc3=O)cc21` (stereo unspecified), the growth is -41.6% (active) in the assay with SR leukemia; 29.4% in the assay on RPMI-8226 leukemia; 75.9% in the assay on OVCAR-8 ovarian; 86.4% with OVCAR-5 ovarian; 89.8% in the assay with OVCAR-4 ovarian; 78.2% with SK-OV-3 ovarian. The growth is 93.2% in the assay on IGROV1 ovarian; 94.1% with OVCAR-3 ovarian; 112% with HS 578T breast; 64.7% with NCI/ADR-RES ovarian; 26.3% in the assay on T-47D breast; 59.3% in the assay on BT-549 breast. Also, the growth was 72.6% in the assay on MDA-MB-435 melanoma; 104% in the assay on SW-620 colon; 78.6% in the assay on MCF7 breast; 48.3% with HCT-116 colon; 106% with HCC-2998 colon; 94.5% with KM12 colon.
Turning to `O=C1c2cccnc2C(=O)c2c1c(C(=O)OCCN1CCOCC1)c1ccccn21`, the growth in the assay with SR leukemia was -10.1% (active); in the assay on RPMI-8226 leukemia it was 10.1%; with OVCAR-8 ovarian it was 9.13% (active); in the assay with OVCAR-5 ovarian, -9.33% (active); in the assay with OVCAR-4 ovarian it was 24.2%; in the assay on SK-OV-3 ovarian it was -0.946% (active). Besides, the growth with IGROV1 ovarian was 1.32% (active); in the assay on OVCAR-3 ovarian it was -6.91% (active); in the assay on HS 578T breast it was 30.3%; in the assay on NCI/ADR-RES ovarian it was 5.58% (active); with T-47D breast it was 9.37% (active); with BT-549 breast it was -13.3% (active). Moreover, the growth was -36% (active) with MDA-MB-435 melanoma; 6.61% (active) with SW-620 colon; -45.9% (active) in the assay on MCF7 breast; -1.07% (active) in the assay on HCT-116 colon; 10.7% in the assay on HCC-2998 colon; 22.2% in the assay on KM12 colon.
For `Cc1cc(Nc2nc(-c3cccnc3)nc3ccccc23)n[nH]1`, the growth with SR leukemia was 15.5%; in the assay on RPMI-8226 leukemia, 98.8%; with OVCAR-8 ovarian it was 80.6%; in the assay with OVCAR-5 ovarian it was 65.9%; in the assay on OVCAR-4 ovarian, 60.8%; in the assay on SK-OV-3 ovarian it was 21.9%. Also, the growth with IGROV1 ovarian was 28.9%; with OVCAR-3 ovarian, 59%; in the assay on HS 578T breast it was 5.1% (active); in the assay with NCI/ADR-RES ovarian, 69.3%; in the assay with T-47D breast it was 27.2%; with BT-549 breast, 47.2%. In addition, the growth is 56.2% in the assay with MDA-MB-435 melanoma; 47% in the assay on SW-620 colon; 23% with MCF7 breast; 30.9% in the assay with HCT-116 colon; 69.7% in the assay with HCC-2998 colon; 19.1% in the assay on KM12 colon.
